{"source": "PubChem BioAssay AID686978", "about": "(National Center for Advancing Translational Sciences (NCATS), 2013)", "note": "The whole screen tested about 420,000 compounds, of which about 64,000 (15%) were called active. About 27% were inconclusive and are not listed. Calls come from the whole dose curve; as a rule, active = well fitted inhibition curve with a large enough effect; inconclusive = small, poorly fitted or top-dose-only effect; inactive = flat fitted curve, though single readings scatter. Only a sample is shown. % is set by controls: 0 for no effect and ±100 for the full control effect; potency is the fitted concentration of half-maximal effect.", "data": [{"test": "qHTS for Inhibitors of human tyrosyl-DNA phosphodiesterase 1 (TDP1): qHTS in cells in absence of CPT; note: nearly all actives have a fitted effect of over 55% in size", "details": "DT40 Tdp1-/- hTDP1 cells, no CPT, ATP luminescence, 48 h; activity change, negative = growth inhibition: at 46.2 µM (top of the series)", "method_in_brief": "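DT40 Tdp1-/-;hTDP1 cells, no CPT (DMSO vehicle only), 400 cells/well; compounds pin-transferred; ≥48 hr, 37 °C; CellTiter-Glo 30 min RT dark, luminescence read.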", "values": [{"compound": "CCOC(=O)c1cccc(NC(=O)CCc2nnc3ccc(N4CCOCC4)nn23)c1", "activity change, negative = growth inhibition": "-0.956% (inactive)"}, {"compound": "Cc1c(CCO)c(=O)n(-c2ccccc2)n1S(=O)(=O)c1ccc(F)cc1", "activity change, negative = growth inhibition": "-27.5% (inactive)"}, {"compound": "O=S(=O)(Cc1ccc(Cl)cc1Cl)c1ccc(Cl)cc1", "Potency": "1.03 µM (active)"}, {"compound": "CCNC(=S)N1CCN(C(=O)c2ccco2)CC1", "activity change, negative = growth inhibition": "-11.5% (inactive)"}, {"compound": "CCOc1ccc(S(=O)(=O)NCCC(=O)NCC2CCCO2)cc1", "note": "(stereo not drawn)", "activity change, negative = growth inhibition": "6.02% (inactive)"}, {"compound": "CN1C=CC=C/C1=C1\\SC(=S)N(Cc2ccccc2)C1=O", "activity change, negative = growth inhibition": "-9.29% (inactive)"}, {"compound": "C=CCn1c(SCC(=O)NCC2CCCO2)nc2sc(C)c(C)c2c1=O", "note": "(stereo not drawn)", "activity change, negative = growth inhibition": "-25.5% (inactive)"}, {"compound": "COc1cc(CC(=O)N2CCC(n3nccc3NC(=O)C3CC3)CC2)cc(OC)c1OC", "activity change, negative = growth inhibition": "1.12% (inactive)"}, {"compound": "CC(=O)Nc1ccc(Sc2ccccc2C(=O)N2CCCC2)cn1", "activity change, negative = growth inhibition": "-18.6% (inactive)"}, {"compound": "O=C(c1ccco1)N1CCC2(CC1)CN(c1ncccn1)C2", "activity change, negative = growth inhibition": "-12.3% (inactive)"}, {"compound": "Cc1ccc(S(=O)(=O)N2[C@@H](c3ccc(Br)cc3)C(C(=O)O)=C[C@H]2CC2CCCC2)cc1", "activity change, negative = growth inhibition": "-12.9% (inactive)"}, {"compound": "Cc1ccc(S(=O)(=O)Nc2nc(N)n(-c3ccccc3)n2)cc1", "activity change, negative = growth inhibition": "-9.97% (inactive)"}, {"compound": "N#CC1=C(N)Oc2cc(N)ccc2C1c1ccccc1", "note": "(stereo not drawn)", "Potency": "18.4 µM (active)"}, {"compound": "COC1=CCC2([N+](=O)[O-])CN(CC(=O)O)CC1([N+](=O)[O-])C2", "note": "(stereo not drawn)", "activity change, negative = growth inhibition": "-1.54% (inactive)"}, {"compound": "COc1ccc(C2=NOC3(CC(=O)N(c4ccc(C)cc4)C3=O)C2)cc1", "note": "(stereo not drawn)", "activity change, negative = growth inhibition": "-19.9% (inactive)"}, {"compound": "COc1ccc2c(c1)OC(O)(C(F)(F)C(F)F)CC2=O", "note": "(stereo not drawn)", "Potency": "23.1 µM (active)"}, {"compound": "CN(C(=O)CSc1nnc(-c2c[nH]c3ccccc23)o1)C1CCS(=O)(=O)C1", "note": "(stereo not drawn)", "activity change, negative = growth inhibition": "-10.9% (inactive)"}, {"compound": "CCOc1nc(NCCN2CCOCC2)nc(Nc2ccc(C)cc2)n1", "activity change, negative = growth inhibition": "-0.278% (inactive)"}, {"compound": "O=c1cnc2cnc(Nc3ccccc3)nc2n1Cc1ccc(F)cc1", "activity change, negative = growth inhibition": "-27.5% (inactive)"}, {"compound": "Cc1cc(N2CCN(c3cccc(C(F)(F)F)c3)CC2)n2nc(-c3ccccc3)nc2n1", "activity change, negative = growth inhibition": "0.913% (inactive)"}, {"compound": "CNc1ncnc2ccc(-c3cccc(NS(C)(=O)=O)c3)cc12", "Potency": "18.4 µM (active)"}, {"compound": "COc1cccc(N(CC(=O)N2CCc3ccccc3C2)S(C)(=O)=O)c1", "activity change, negative = growth inhibition": "5.09% (inactive)"}, {"compound": "COc1ccc(-c2cn(-c3ccc(OC)cc3)c(=S)[nH]2)cc1", "Potency": "18.4 µM (active)"}, {"compound": "O=C(CN1CCN(S(=O)(=O)c2cccc(Cl)c2)CC1)N1CCCCC1", "activity change, negative = growth inhibition": "1.53% (inactive)"}, {"compound": "Cc1ccc(S(=O)(=O)N(C)C)cc1NC(=O)c1ccccc1Br", "activity change, negative = growth inhibition": "-10.6% (inactive)"}, {"compound": "CSc1nc(Nc2ccc(F)cc2)cc(-c2ccccc2)n1", "Potency": "23.1 µM (active)"}, {"compound": "CCOC(=O)C1CCN(S(=O)(=O)c2ccc3c(c2)N(C(C)=O)CCO3)CC1", "activity change, negative = growth inhibition": "7.33% (inactive)"}, {"compound": "Cc1c(Cl)cccc1NC(=O)[C@@]1(CC(=O)O)CC(/C=C/c2ccccc2)=NO1", "activity change, negative = growth inhibition": "-3.3% (inactive)"}, {"compound": "CC1CCN(c2ccc(C(=O)Nc3nnc(C4CC4)s3)cc2[N+](=O)[O-])CC1", "activity change, negative = growth inhibition": "-21.5% (inactive)"}, {"compound": "Cc1cc(NC(=O)CCS(=O)(=O)c2ccc(F)cc2)no1", "activity change, negative = growth inhibition": "-10% (inactive)"}, {"compound": "Cc1cc(NS(=O)(=O)c2ccc(NC(=O)c3cccnc3)cc2)nc(C)n1", "activity change, negative = growth inhibition": "-9.45% (inactive)"}, {"compound": "C=C(C)Cn1c(N2CCN(CC)CC2)nc2c1c(=O)[nH]c(=O)n2C", "activity change, negative = growth inhibition": "-6.62% (inactive)"}, {"compound": "CCc1nnc(NC(=O)c2c(O)c3c([nH]c2=O)CCCC3)s1", "activity change, negative = growth inhibition": "-24.8% (inactive)"}, {"compound": "CCC1Oc2ccc(Cl)cc2N(CC(=O)O)C1=O", "note": "(stereo not drawn)", "activity change, negative = growth inhibition": "-17.8% (inactive)"}, {"compound": "CCOCCCN1C(=O)CN(C2CCCCC2)C(=O)C1c1ccc(OCC)c(OC)c1", "note": "(stereo not drawn)", "activity change, negative = growth inhibition": "-15.8% (inactive)"}, {"compound": "CC(C)c1ccc(Cc2nnc(NCCCO)[nH]c2=O)cc1", "activity change, negative = growth inhibition": "-9.08% (inactive)"}, {"compound": "O=S1(=O)CCC(NC(=S)SCc2ccccc2Br)C1", "note": "(stereo not drawn)", "Potency": "18.4 µM (active)"}, {"compound": "CCc1ccc([C@@H]2CC(=O)[C@@H]3CN(S(=O)(=O)c4ccc(C)cc4)[C@H](c4ccc(Cl)cc4)C[C@@H]3N2S(=O)(=O)c2ccc(C)cc2)cc1", "activity change, negative = growth inhibition": "8.29% (inactive)"}, {"compound": "COC(=O)c1ccc(-n2cnc3ccccc32)nc1", "activity change, negative = growth inhibition": "0.376% (inactive)"}, {"compound": "COc1ccc(Br)cc1C(=O)NC(=S)Nc1cc(-c2nc3ccccc3[nH]2)ccc1C", "Potency": "14.6 µM (active)"}, {"compound": "O=S(=O)(Cc1ccccc1)c1nc2ccccc2n1Cc1ccccn1", "activity change, negative = growth inhibition": "-1.39% (inactive)"}, {"compound": "O=c1c2ccccc2nc2n1C(CSCc1ccccc1)CS2", "note": "(stereo not drawn)", "Potency": "6.51 µM (active)"}, {"compound": "CCc1nc(Nc2ccc3nccnc3c2)c2oc3ccccc3c2n1", "Potency": "2.31 µM (active)"}, {"compound": "COC(=O)[C@]12CCCCC=C1N(CCC1=CCCCC1)C(=O)[C@H](CC(=O)NCC1CCCCC1)C2", "Potency": "23.1 µM (active)"}, {"compound": "COc1cccc(NC(=O)C2(C)CCN2Cc2ccccc2Cl)c1", "note": "(stereo not drawn)", "Potency": "25.9 µM (active)"}, {"compound": "CCc1nn(CCCC(=O)NC(C)c2ccccc2)c(=O)c2cc3occc3n12", "note": "(stereo not drawn)", "activity change, negative = growth inhibition": "8.18% (inactive)"}, {"compound": "Cc1ccc(S(=O)(=O)Nc2nc3ccccc3s2)cc1[N+](=O)[O-]", "activity change, negative = growth inhibition": "-10.3% (inactive)"}, {"compound": "CCN(CC)C(=O)CCC(=O)Nc1ccc(C(=O)OC)cc1", "activity change, negative = growth inhibition": "1.08% (inactive)"}, {"compound": "NC(=O)c1cc(-c2cccnc2)nc2ccc(Br)cc12", "activity change, negative = growth inhibition": "-13.9% (inactive)"}, {"compound": "O=C(CN1CCN(S(=O)(=O)c2ccc(F)cc2)CC1)NC1CC1", "activity change, negative = growth inhibition": "6.75% (inactive)"}, {"compound": "CC(=O)NC(Cc1ccc(F)c(F)c1)C(=O)NC1CCN(C(=O)c2ccc(C)cc2)CC1", "note": "(stereo not drawn)", "activity change, negative = growth inhibition": "-5.08% (inactive)"}, {"compound": "COc1cccc(CN(C)CC2CCCN(CCc3ccc(Cl)cc3)C2)c1OC", "note": "(stereo not drawn)", "Potency": "20.6 µM (active)"}, {"compound": "Cc1ccc(N(C(=O)c2ccc(CN3CCOCC3)o2)C(C(=O)NCCC(C)C)c2cccs2)c(C)c1", "note": "(stereo not drawn)", "activity change, negative = growth inhibition": "4.05% (inactive)"}, {"compound": "c1ccc(-c2ccc(OCCN3CCOCC3)cc2)cc1", "activity change, negative = growth inhibition": "-14.7% (inactive)"}, {"compound": "COc1ccc(-c2cc(C(=O)NCCCN3CCOCC3)no2)cc1", "activity change, negative = growth inhibition": "-21.3% (inactive)"}, {"compound": "C[C@H](C(=O)CC(=O)OC(C)(C)C)[C@H](O)c1ccc(C(F)(F)F)cc1", "activity change, negative = growth inhibition": "-27.5% (inactive)"}, {"compound": "O=C(CN1C(=O)CCC1=O)Nc1ccc(S(=O)(=O)N2CCOCC2)cc1", "activity change, negative = growth inhibition": "-2.37% (inactive)"}, {"compound": "COc1cccc(CN2C(=O)CCC2(C)C(=O)NC2CCCCCC2)c1", "note": "(stereo not drawn)", "activity change, negative = growth inhibition": "-15.5% (inactive)"}, {"compound": "CCOC(=O)N1CCN(C(=O)c2ccccc2N(Cc2ccccc2)S(=O)(=O)c2ccc(OC)cc2)CC1", "Potency": "3.26 µM (active)"}, {"compound": "O=C(CN1C(=O)NC2(CCCCCC2)C1=O)Nc1ccc([N+](=O)[O-])cc1", "Potency": "18.4 µM (active)"}, {"compound": "O=C(C1CCCO1)N(Cc1ccccc1)c1ccccc1", "note": "(stereo not drawn)", "activity change, negative = growth inhibition": "-1.91% (inactive)"}, {"compound": "CCNC(=S)Nc1ccc(OC(F)(F)F)cc1", "activity change, negative = growth inhibition": "-24.4% (inactive)"}, {"compound": "Cc1ccc(S(=O)(=O)N2CCCCC2)cc1NC(=O)CCNC(=O)c1ccccc1Cl", "activity change, negative = growth inhibition": "-27.7% (inactive)"}, {"compound": "CCn1ccnc1C[C@@H]1COc2ccccc2O1", "activity change, negative = growth inhibition": "-21.8% (inactive)"}, {"compound": "O=C(Nc1ccc2c(c1)OCCO2)C1CCCN(c2ncccn2)C1", "note": "(stereo not drawn)", "activity change, negative = growth inhibition": "-21.7% (inactive)"}, {"compound": "COc1cccc(NC(=O)CN(C)C(=O)Cc2ccc(Cl)cc2Cl)c1", "activity change, negative = growth inhibition": "-1.62% (inactive)"}, {"compound": "N#Cc1ccccc1NC(=O)c1cccc(COc2ccc(Cl)cc2Cl)c1", "activity change, negative = growth inhibition": "-7.54% (inactive)"}, {"compound": "CC(C)n1c(NCc2c[nH]c3ccccc23)nc2ccccc21", "Potency": "13 µM (active)"}]}]}
